# Assay results from article PMC4336329 (PLoS ONE, 2015).
# The campaign covered roughly 310,000 compounds. About 2,200 (0.71%) showed an effect of 50% or more. The effect is printed as a negative number. The sample as a whole holds a higher share of strong results than the screen did.
# Target: human ether-à-go-go-related gene (hERG) potassium channel (human, UniProt Q12809)
# Assay: primary screen, population patch clamp on CHO cells stably expressing hERG; higher = less effect of the substance
# Method: Briefly, Chinese hamster ovary (CHO) cells stably expressing the hERG channel were dislodged from tissue culture flasks and dispensed into PPC plates. […] During the recording, background leak currents were estimated by a 100 ms step to -80 mV from an initial holding potential of -70 mV and subtracted from the subsequent current measurement. The campaign was conducted in two phases using slight differences in recording protocol. In the first phase, the initial voltage pulse used a 100 ms step to -30 mV from a holding potential of -70 mV, a 2 s conditioning step to +25 mV, and a 2 s test step to -30 mV. During the second phase of the screen, the potential during the conditioning step was raised to +45 mV. In both phases of the campaign, a secondary voltage pulse was applied using the same parameters as the second phase initial pulse. The initial and secondary pulses were applied in the absence of compound, and upon application of 1 μM and 10 μM test concentrations. Small molecule effects on hERG current density were quantified by […].
# human ether-à-go-go-related gene (hERG) potassium channel, sequence (Q12809 whole entry, looked up): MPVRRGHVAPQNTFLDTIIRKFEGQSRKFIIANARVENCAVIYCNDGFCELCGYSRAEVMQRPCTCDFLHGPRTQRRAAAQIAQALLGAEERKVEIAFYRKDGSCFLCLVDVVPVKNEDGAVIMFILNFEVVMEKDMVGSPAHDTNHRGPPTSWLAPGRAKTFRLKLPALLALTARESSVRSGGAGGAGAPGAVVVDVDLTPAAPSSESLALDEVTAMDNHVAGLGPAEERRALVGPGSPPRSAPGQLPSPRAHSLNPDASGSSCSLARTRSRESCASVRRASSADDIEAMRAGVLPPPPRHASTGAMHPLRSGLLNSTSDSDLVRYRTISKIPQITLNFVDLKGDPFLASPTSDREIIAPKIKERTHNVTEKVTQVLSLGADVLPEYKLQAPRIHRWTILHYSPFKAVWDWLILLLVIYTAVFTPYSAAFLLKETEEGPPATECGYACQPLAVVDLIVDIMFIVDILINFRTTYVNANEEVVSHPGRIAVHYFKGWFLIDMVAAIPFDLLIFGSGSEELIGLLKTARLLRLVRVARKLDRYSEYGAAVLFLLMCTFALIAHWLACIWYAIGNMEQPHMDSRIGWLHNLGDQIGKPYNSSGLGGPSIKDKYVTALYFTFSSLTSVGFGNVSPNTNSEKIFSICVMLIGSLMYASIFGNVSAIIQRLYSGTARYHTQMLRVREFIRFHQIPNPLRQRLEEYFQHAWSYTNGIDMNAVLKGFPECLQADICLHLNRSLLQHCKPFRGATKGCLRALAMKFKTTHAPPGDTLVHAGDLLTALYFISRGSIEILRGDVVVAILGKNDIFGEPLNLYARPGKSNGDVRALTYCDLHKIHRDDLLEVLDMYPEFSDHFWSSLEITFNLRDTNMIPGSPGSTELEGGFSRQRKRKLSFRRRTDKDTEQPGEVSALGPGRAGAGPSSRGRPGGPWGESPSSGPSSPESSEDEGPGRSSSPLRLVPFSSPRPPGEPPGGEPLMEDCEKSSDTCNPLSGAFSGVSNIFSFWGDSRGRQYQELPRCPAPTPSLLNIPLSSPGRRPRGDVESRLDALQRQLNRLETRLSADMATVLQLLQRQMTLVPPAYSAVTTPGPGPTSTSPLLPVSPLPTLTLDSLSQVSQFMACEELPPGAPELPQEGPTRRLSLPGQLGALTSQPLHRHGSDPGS
row,Structure (SMILES),"hERG current change (%, negative = inhibition) at 1uM [%]"
1,CCC(CC)C(=O)c1c[nH]c(C(=O)NCc2ccncc2)c1,10
2,COc1cccc(CN2CC(C(=O)N3CCCCCCC3)CCC2=O)c1 (stereo not drawn),9.63
3,COc1cc(NS(C)(=O)=O)ccc1Nc1c2ccccc2nc2ccccc12.Cl,-59.7
4,COc1ccc2oc(C(=O)c3ccccc3)c(NC(=O)CN3CCN(C)CC3)c2c1,-12.2
5,Cl.c1ccc(CN2CCN(c3nc(NCc4ccco4)c4ccccc4n3)CC2)cc1,-54.5
6,O=S(=O)(Nc1nc(-c2ccccc2)cs1)c1cccc(C(F)(F)F)c1,10.5
7,CCN1C(=O)/C(=C/c2ccc(N(CC)CC)cc2OC)C(=O)NC1=S,5.05
8,COc1ccccc1C1c2ccc3ccccc3c2Oc2ncn(CCN(C)C)c(=N)c21 (stereo not drawn),-7
9,CC(C)OP(=O)(OC(C)C)C(Nc1ccccc1)c1cccc([N+](=O)[O-])c1 (stereo not drawn),12
10,COc1ccc(CCN2CC(C(=O)N(C)CCOc3ccccc3)CCC2=O)cc1 (stereo not drawn),-34.3
11,Cc1ccc(CCNC(=O)c2ccc3nc4ccccc4c(=O)n3c2)cc1,14.3
12,Cc1ccc(S(=O)(=O)NC(C)C(=O)NC2CCCCCC2)cc1 (stereo not drawn),-2.05
13,CCN1CCN(c2ccc(S(=O)(=O)N3CCCCC3)cc2NC(=O)c2ccccc2)CC1,-15.6
14,CCOc1ccc(CN(C)CC(O)COC(c2ccc(OC)cc2)c2ccc(OC)cc2)cc1 (stereo not drawn),-81.9
15,COc1ccc(CN2CCC(Oc3ccc(C(=O)NCc4ccccn4)cc3)CC2)c(F)c1,7.46
16,O=C1c2ccccc2C(=O)c2c1cccc2N1CCN(Cc2ccccc2)CC1,-6.21
17,O=C(Nc1ccccc1)C1CCN(C(=O)c2ccc([N+](=O)[O-])cc2)CC1,-67
18,CCOC(=O)C1CCN(C(=O)CCc2c(C)nc3cc(-c4ccc(OC)cc4OC)nn3c2C)CC1,-10.6
19,O=C(NCc1ccco1)c1cnc2ccccn2c1=O,5.25
20,COc1ccc(-c2cc(-c3ccc(C)cc3)nc(SCc3nnc(-c4ccccc4)o3)c2C#N)cc1OC,8.98
21,CCN1CCN(c2c(Cl)cccc2NC(=O)c2ccco2)CC1,-70.7
22,COc1cc(CNC(=O)CCCC/C=C/C(C)C)ccc1O,11.8
23,COc1cccc(C(=O)NCCS(=O)(=O)N2CCC(C)CC2)c1,3.89

row,Structure (SMILES),"hERG current change (%, negative = inhibition) at 1uM [%]"
1,CC(C)Oc1ccc(Nc2ncnc3ccccc23)cc1.Cl,3.47
2,C=CCc1ccccc1OCC(O)CN1CCN(c2ccccc2F)CC1.Cl (stereo not drawn),-0.42
3,CCCn1c(=N)c(C(=O)NCC2CCCO2)cc2c(=O)n3cccc(C)c3nc21 (stereo not drawn),-78.3
4,CSc1ccc(CN2CCN(C(=O)c3ccncc3)CC2)cc1,-0.743
5,CC1CCN(CC(O)COc2ccc(F)cc2)CC1 (stereo not drawn),-13.3
6,CCC(=O)N1CCN(c2nc(-c3ccc(Cl)cc3)cs2)CC1,9.84
7,Cc1ccccc1CC1(CO)CCCN(C(=O)c2ccccc2Cl)C1 (stereo not drawn),-70.4
8,COc1c(Cl)cc(Cl)cc1CNCCNCC(C)O.Cl (stereo not drawn),5.98
9,O=C(NN1C(=O)c2ccccc2NC1c1ccco1)c1ccccc1 (stereo not drawn),4.38
10,Cc1ccc(C)c(S(=O)(=O)N2CCCOC2CNC(=O)C(=O)NC2CC2)c1 (stereo not drawn),19.9
11,COc1cccc(CNC(=O)C2CCN(S(=O)(=O)c3ccc4c(c3)CCC(=O)N4)CC2)c1,17.5
12,Cc1nc2cc(C(F)(F)F)ccc2n1C1CCN(Cc2nnnn2Cc2cccs2)CC1,-2.78
13,O=C(COc1ccc(-n2cnnn2)cc1)N1CCN(c2ccc(F)cc2)CC1,-60.3
14,CSC1=NP(=S)(SC)N2CCCC2=C1C#N (stereo not drawn),6.13
15,CC1CCCC(N2CCN(C(=O)c3ccc(F)cc3)CC2)C1 (stereo not drawn),-25
16,O=C(C1COc2ccccc2O1)N1CCN(c2ccc(F)cc2)CC1 (stereo not drawn),-9.29
17,CCCc1cc(C(=O)Nc2cc(Br)ccc2O)no1,18.4
18,COc1ccc(CN2[C@@H](CC(C)=O)c3ccc(/C=C/C(C)=O)cc3S2(=O)=O)cc1,-0.639
19,Cn1c(N)c(C(=O)COC(=O)c2ccccc2NCc2ccco2)c(=O)n(C)c1=O,9.3
20,O=c1c2c3c(sc2n(CCN2CCCCC2)c(=O)n1Cc1ccco1)CCCCC3,3.26
21,O=C(NCc1ccccc1)/C(=C/c1ccc([N+](=O)[O-])cc1)NC(=O)c1ccco1,-31
22,CC/C(=N/Nc1ccccc1)c1cnnc(-c2ccccc2)n1,0.406
23,Cc1nonc1CC(=O)N1CCCC(C(=O)c2cccc(C(F)(F)F)c2)C1 (stereo not drawn),-20.6

row,Structure (SMILES),"hERG current change (%, negative = inhibition) at 1uM [%]"
1,O=c1nc2ccccc2c2n1CC(CN1CCN(c3ccc(F)cc3)CC1)N2 (stereo not drawn),-65.6
2,O=C(Nc1ccnn1C1CCN(Cc2ccccc2)CC1)C1CCCC1,-15.9
3,O=C(Cc1cccs1)NCc1cccc(Cl)c1,9.08
4,CCCOc1ccc(C(=O)N2CCN(c3ccc(NC(=O)CC)cc3Cl)CC2)cc1,-58.7
5,CCOC(=O)c1sc2nc(C)nc(N3CCCCC3C)c2c1C (stereo not drawn),-5.1
6,Cc1cc(N2CCCC2)ccc1C=C(C#N)C#N,1.28
7,O=C(Nc1cccc(Cl)c1N1CCCC1)c1ccco1,16.2
8,O=C(CCCC(=O)c1ccc(F)cc1)c1ccc(F)cc1,5.62
9,Cn1c(Cn2nnc(-c3ccccc3)n2)nnc1SCc1ccccc1Cl,5.26
10,Cc1nc(S(=O)(=O)c2ccc(Cl)cc2)nc2c1CCC2,0.296
11,O=C(Nc1cccc(NC(=O)c2ccccc2Cl)c1)c1ccc(F)cc1,7.98
12,CCCCn1c(=N)n(CC(O)c2ccccc2)c2ccccc21.Cl (stereo not drawn),-36.7
13,CCOc1ccc(CN(C)CC(=O)NCc2ccc(F)cc2)cc1,-78.6
14,c1ccc(-c2cnnc(-c3ccccn3)n2)cc1,4.98
15,COCCCNCCCCOc1ccc(Br)cc1Cl.O=C(O)C(=O)O,-61.5
16,CCOC(=O)C1(CC2CC2)CCN(Cc2cnc(-c3ccc(OC)cc3)nc2)CC1,11.7
17,Cn1c(SCC(=O)NCc2ccco2)nnc1-c1cccs1,8.99
18,CC(=O)N1CCN(c2ccc(NC(=O)c3ccc(Br)o3)cc2Cl)CC1,-1.25
19,O=C(COc1ccc(-n2ccnc2)cc1)Nc1cccc(F)c1,-13
20,O=C(Cn1nc(C(F)(F)F)cc1C1CC1)Nc1ccccc1F,16.1
21,COc1cc(-c2nc3n(n2)C(c2ccncc2)C2=C(CCCC2=O)N3)cc(OC)c1OC (stereo not drawn),26
22,O=C(Nc1cccc(O)c1)c1ccc(C(=O)c2ccccc2)o1,-1.55
23,COc1ccccc1-c1nnc(NC(=O)c2ccc(S(=O)(=O)N(C)Cc3ccccc3)cc2)o1,4.43

row,Structure (SMILES),"hERG current change (%, negative = inhibition) at 1uM [%]"
1,CC(OC(=O)CCCC(=O)Nc1ccc(F)cc1)C(=O)c1ccccc1 (stereo not drawn),12.7
2,CCOC(=O)C1(CCOc2ccccc2)CCN(C(=O)c2cncs2)CC1,-27.4
3,Cc1ccc(S(=O)(=O)N(CC(O)CN(C)C)c2ccccc2)cc1.Cl (stereo not drawn),-43.8
4,Cc1ccc(S(=O)(=O)c2cc3c(=O)n4ccccc4nc3n(C3CCCCC3)c2=N)cc1,-0.427
5,COCCCNC(=O)c1cc2c(=O)n3cc(C)ccc3nc2nc1NCC1CCCO1 (stereo not drawn),-26.6
6,COCCn1c(=N)c(C(=O)NCCc2ccccc2)cc2c(=O)n3cccc(C)c3nc21,-86.1
7,COc1ccc(C(=O)Nc2nnc(SCC(=O)NC3CCCC3)s2)c(OC)c1,14.4
8,COc1cc2c(cc1OC)CN(c1nc(CN3CCOCC3)nc3sc4c(c13)CCC(C)C4)CC2 (stereo not drawn),5.29
9,c1ccc2c(NC3CCCC3)nnc(NC3CCCC3)c2c1,-70.4
10,CCOC(=O)COc1ccc(S(=O)(=O)NCc2ccncc2)cc1,8.78
11,Cc1ccc(SCCC(=O)NCCSCc2ccccc2C)cc1,10.1
12,CCCn1c(SCC(=O)Nc2cccc(C(=O)OC)c2)nnc1-c1cccnc1,-22.5
13,Clc1ccc(SCCCN2CCCCC2)cc1.O=C(O)C(=O)O,-24.5
14,S=C(Nc1ccc(Cl)cc1Cl)Nc1ccccc1Oc1ccccc1,12.4
15,O=c1c2c3c(sc2n(CCN2CCCC2)c(=O)n1Cc1ccco1)CCCCC3,-67
16,O=C1c2ccccc2-c2nc3ncnn3c(-c3ccccc3Cl)c21,5.18
17,O=C(C1CCC(=O)N1Cc1cccnc1)N1CCN(c2ccc(F)cc2)CC1 (stereo not drawn),10.5
18,COc1ccc(N2CCc3c(C)nc4c(OC)cccc4c32)cc1,-28.3
19,COc1ccc(NC(=O)CN2CCN(S(=O)(=O)N3CCCCCC3)CC2)cc1,-60.8
20,COc1ccc(CN2CCCC(C(=O)c3ccc(Cl)cc3)C2)c(OC)c1 (stereo not drawn),-53.6
21,Cc1ccc(S(=O)(=O)N(CC(=O)NCc2cccnc2)C2CCCCC2)cc1,-30.3
